Experimental findings from ChEMBL document CHEMBL3988442, “University of Dundee, Small-Polar-MMV Screening Library” (2021) are described below.

Set-up in all cases: scale not given: direction of the effect not stated beside the values
The target of experiment [1] is Protein translocase subunit SecA (Escherichia coli (strain K12)) (UniProt P10408). Kind of experiment: Assay to Identify E. coli SecA ATPase Inhibitors. Type of experiment: functional. The note with it: 30 µM.
Experiment [2] deals with T1, Ubiquitin-activating enzyme e1, putative (Leishmania donovani (strain BPK282A1)) (UniProt E9BSI1).
T1 sequence (whole entry): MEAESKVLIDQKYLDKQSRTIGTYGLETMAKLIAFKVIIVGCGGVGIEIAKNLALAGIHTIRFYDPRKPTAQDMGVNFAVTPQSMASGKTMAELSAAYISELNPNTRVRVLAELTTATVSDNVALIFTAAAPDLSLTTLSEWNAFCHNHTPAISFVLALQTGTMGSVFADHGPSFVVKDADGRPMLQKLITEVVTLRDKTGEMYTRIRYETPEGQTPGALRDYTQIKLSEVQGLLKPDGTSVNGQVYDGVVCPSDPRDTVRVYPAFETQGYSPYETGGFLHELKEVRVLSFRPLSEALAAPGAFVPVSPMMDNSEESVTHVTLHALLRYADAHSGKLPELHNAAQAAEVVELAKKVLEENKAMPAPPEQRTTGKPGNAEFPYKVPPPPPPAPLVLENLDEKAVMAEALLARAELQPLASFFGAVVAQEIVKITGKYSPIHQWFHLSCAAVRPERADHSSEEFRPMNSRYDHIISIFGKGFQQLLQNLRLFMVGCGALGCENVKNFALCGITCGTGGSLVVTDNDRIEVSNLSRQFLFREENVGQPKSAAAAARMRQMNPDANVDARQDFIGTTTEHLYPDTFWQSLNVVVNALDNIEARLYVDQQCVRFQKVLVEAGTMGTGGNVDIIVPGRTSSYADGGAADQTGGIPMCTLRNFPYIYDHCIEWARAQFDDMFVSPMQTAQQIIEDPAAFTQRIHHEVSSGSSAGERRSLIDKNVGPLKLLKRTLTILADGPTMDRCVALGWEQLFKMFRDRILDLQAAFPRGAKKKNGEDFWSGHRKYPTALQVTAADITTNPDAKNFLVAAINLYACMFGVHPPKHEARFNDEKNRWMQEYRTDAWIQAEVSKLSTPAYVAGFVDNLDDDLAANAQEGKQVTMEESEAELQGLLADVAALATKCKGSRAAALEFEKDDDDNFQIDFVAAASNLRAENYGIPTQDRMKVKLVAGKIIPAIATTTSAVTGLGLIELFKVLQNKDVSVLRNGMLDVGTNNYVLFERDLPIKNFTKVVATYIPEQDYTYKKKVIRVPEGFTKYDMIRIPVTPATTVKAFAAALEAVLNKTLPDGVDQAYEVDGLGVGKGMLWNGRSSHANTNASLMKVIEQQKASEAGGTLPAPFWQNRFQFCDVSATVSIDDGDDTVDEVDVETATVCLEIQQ
As to the kind of experiment: Leishmania donovani Ubiquitin Activating Enzyme (LdE1). The note with it: 30 µM. Type of experiment: functional.

The target in experiment [3] is Sialic acid-binding Ig-like lectin 9 (Homo sapiens) (UniProt Q9Y336). Kind of experiment: Hs-Siglec9 ALPHAscreen SOP 20170721. The note with it: 10 µM. (In general: In Alpha technology, singlet oxygen from a donor bead excites a nearby acceptor bead.)
The next experiment concerns Trypanosoma cruzi. Kind of experiment: Trypanosoma cruzi phosphomannomutase and mannose-1-phosphate guanylyltransferase assay. Type of experiment: functional. Conditions: 10 µM.
The target in experiment [4] is T2, Arginase-2, mitochondrial (Homo sapiens) (UniProt P78540).
T2 sequence (whole entry): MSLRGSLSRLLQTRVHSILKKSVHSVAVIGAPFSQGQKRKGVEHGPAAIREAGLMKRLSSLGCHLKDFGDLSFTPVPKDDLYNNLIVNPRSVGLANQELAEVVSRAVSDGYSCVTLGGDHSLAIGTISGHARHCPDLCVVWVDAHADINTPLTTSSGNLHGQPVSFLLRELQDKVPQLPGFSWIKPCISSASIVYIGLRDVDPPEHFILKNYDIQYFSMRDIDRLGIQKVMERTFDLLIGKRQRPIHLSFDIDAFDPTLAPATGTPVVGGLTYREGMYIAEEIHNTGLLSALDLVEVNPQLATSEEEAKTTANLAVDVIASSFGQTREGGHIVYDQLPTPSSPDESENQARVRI
As to the kind of experiment: in vitro enzyme assay to detect the production of urea directly proportional to the activity of Arginase II. Also: in the data most compounds retested in dose-response had high values. Type of experiment: functional. The note with it: 33.3 µM.

Experiment [5] concerns the target T3, Proteasome subunit beta (Trypanosoma cruzi) (UniProt O96673).
T3 sequence (whole entry): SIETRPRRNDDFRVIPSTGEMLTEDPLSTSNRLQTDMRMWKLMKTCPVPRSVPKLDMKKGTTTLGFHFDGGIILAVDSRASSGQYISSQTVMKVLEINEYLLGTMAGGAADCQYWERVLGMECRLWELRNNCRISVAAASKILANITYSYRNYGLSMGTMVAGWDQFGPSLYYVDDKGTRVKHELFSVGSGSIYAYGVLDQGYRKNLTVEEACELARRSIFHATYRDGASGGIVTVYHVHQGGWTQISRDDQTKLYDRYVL
Kind of experiment: Trypanosoma cruzi proteasome chymotrypsin-like activity (TcProtChymo) assay. Also: in the data most compounds retested in dose-response had high values. Type of experiment: functional. The note with it: 9.37 µM.

The species entered for a further experiment is Homo sapiens. Kind of experiment: To identify inhibition of the IFN signalling (Jak-Stat) pathway via expression of an eGFP reporter gene under the control of an IFN-stimulated response element (ISRE) containing MxA promoter. Type of experiment: functional. The note with it: 30 µM. In general terms: A reporter such as luciferase makes a cellular process visible.

The target in experiment [6] is T4, Tyrosyl-tRNA synthetase, putative (Trypanosoma cruzi (strain CL Brener)) (UniProt Q4DSP6).
T4 sequence (whole entry): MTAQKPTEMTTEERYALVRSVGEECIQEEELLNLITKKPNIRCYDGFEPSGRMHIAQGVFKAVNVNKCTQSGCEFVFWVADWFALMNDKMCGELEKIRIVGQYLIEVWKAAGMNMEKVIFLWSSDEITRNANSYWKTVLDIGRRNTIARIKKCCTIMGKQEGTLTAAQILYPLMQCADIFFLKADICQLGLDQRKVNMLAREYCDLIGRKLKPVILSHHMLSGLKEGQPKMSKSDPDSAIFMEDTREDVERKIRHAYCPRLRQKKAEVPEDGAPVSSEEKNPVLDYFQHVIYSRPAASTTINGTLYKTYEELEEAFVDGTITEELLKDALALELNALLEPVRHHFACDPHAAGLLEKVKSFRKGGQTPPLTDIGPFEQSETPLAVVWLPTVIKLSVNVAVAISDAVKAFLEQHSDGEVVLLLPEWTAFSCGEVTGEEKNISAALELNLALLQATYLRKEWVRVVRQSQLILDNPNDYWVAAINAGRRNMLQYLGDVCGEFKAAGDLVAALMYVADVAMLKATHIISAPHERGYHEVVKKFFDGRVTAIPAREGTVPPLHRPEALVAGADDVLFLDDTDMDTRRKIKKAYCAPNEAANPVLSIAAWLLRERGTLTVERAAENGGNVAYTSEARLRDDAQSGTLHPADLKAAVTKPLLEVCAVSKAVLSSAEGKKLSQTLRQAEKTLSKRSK
As to the kind of experiment: Trypanosoma cruzi tyrosyl tRNA synthetase (TcYRS) _High Tyrosine SOP. Also: in the data most compounds retested in dose-response had high values. Type of experiment: functional. Conditions: 30 µM.

Experiment [7] concerns the target T4, Tyrosyl-tRNA synthetase, putative (Trypanosoma cruzi (strain CL Brener)). As to the kind of experiment: Trypanosoma cruzi tyrosyl tRNA synthetase (TcYRS) SOP. Type of experiment: functional. The note with it: 30 µM.
Experiment [8] concerns the target Chromo domain-containing protein 1 (Saccharomyces cerevisiae (strain ATCC 204508 / S288c) (Baker's yeast)) (UniProt P32657). As to the kind of experiment: ScCHD-1 Enzyme Inhibition Assay. Also: in the data most compounds retested in dose-response had high values. Type of experiment: functional. Conditions: 30 µM.

Molecules are shown by their SMILES. For part of these data: Measured potencies and affinities stand elsewhere.

Chain of Protein translocase subunit SecA (Escherichia coli (strain K12)) (P10408 whole entry): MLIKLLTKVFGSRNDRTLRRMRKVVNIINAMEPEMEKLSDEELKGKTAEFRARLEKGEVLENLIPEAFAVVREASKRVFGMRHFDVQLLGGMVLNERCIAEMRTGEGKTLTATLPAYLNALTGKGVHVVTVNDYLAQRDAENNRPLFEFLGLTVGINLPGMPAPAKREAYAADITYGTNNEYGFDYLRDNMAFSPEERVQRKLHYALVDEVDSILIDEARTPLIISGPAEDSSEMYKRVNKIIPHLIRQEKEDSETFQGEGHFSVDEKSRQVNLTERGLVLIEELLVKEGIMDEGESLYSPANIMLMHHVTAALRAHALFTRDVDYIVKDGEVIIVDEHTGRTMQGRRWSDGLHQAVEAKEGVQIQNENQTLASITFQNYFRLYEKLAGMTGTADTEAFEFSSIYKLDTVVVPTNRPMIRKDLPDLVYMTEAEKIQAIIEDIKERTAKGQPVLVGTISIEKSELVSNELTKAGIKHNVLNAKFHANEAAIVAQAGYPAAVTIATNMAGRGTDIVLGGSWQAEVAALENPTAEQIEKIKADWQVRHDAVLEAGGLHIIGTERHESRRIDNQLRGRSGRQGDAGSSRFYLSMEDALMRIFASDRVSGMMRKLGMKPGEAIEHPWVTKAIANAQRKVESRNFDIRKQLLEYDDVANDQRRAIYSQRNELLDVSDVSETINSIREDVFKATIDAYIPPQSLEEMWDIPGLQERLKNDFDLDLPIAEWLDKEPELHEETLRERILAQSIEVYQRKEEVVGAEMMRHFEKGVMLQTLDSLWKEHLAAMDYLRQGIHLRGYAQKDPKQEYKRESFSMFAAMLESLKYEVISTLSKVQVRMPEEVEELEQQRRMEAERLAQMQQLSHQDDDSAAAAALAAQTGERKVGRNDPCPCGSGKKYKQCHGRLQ
Chain of Chromo domain-containing protein 1 (Saccharomyces cerevisiae (strain ATCC 204508 / S288c) (Baker's yeast)) (P32657 whole entry, the tested form may be a part): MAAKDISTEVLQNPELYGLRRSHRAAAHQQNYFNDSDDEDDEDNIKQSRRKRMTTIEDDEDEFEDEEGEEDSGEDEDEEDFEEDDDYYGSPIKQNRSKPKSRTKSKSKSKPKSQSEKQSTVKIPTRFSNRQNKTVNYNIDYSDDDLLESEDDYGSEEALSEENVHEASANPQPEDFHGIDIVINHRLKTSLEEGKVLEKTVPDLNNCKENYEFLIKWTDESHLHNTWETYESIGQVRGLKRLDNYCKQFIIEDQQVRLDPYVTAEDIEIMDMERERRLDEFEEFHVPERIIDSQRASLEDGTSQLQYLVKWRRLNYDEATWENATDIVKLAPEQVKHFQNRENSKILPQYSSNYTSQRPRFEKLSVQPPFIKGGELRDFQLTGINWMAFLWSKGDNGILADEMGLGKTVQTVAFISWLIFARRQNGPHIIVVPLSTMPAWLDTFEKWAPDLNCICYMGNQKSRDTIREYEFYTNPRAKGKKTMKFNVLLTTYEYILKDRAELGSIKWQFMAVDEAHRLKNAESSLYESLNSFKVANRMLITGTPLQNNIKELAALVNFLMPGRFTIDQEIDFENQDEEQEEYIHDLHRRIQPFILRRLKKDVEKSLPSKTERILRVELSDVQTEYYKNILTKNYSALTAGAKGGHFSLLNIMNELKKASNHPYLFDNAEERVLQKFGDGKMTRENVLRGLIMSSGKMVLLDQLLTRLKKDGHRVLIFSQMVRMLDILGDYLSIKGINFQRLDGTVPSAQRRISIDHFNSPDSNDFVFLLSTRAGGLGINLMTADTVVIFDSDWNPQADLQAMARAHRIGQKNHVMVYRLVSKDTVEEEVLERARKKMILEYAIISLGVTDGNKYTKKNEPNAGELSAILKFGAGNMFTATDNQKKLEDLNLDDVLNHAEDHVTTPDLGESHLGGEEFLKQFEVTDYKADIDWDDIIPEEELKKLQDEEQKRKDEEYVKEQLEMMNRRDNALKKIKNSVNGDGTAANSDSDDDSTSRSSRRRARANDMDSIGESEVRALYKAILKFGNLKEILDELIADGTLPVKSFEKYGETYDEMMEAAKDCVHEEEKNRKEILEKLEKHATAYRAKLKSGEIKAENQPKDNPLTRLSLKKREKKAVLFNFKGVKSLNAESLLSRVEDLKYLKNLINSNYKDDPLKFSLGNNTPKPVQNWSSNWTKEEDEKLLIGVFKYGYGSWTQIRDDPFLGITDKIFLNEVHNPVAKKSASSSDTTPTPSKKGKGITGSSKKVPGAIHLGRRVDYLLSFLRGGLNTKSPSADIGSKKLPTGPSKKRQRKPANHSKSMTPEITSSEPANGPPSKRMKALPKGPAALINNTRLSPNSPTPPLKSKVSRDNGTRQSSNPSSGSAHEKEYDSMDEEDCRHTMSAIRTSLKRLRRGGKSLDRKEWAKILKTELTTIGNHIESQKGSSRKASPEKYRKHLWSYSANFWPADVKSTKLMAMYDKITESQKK
Chain of Sialic acid-binding Ig-like lectin 9 (Homo sapiens) (Q9Y336 whole entry): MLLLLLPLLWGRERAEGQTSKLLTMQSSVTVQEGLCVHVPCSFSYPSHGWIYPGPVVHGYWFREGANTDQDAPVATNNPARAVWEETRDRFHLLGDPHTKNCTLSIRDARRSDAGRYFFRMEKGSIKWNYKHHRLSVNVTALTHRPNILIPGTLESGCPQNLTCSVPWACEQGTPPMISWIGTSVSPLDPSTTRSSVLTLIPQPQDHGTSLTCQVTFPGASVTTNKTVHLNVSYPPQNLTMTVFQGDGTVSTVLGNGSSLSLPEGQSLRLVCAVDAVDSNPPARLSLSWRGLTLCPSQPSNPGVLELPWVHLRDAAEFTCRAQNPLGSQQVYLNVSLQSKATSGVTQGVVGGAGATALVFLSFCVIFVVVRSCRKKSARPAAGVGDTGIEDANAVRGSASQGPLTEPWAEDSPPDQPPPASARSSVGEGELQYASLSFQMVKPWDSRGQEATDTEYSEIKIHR

Regarding `O=C(C1CCCCC1)N1CCC2(CCCN2CC2CC2)CC1`, the Percent Effect in experiment [1] was -2.94%; in [2] it was 11.7%; in experiment [3], -2.33%; in the experiment with Trypanosoma cruzi it was -3.56%; in [4], 1.37%; in experiment [5], 3.18%. Also, the Percent Effect in the experiment filed under Homo sapiens is 13.7%; in experiment [6], 2.9%; in experiment [7] it was 2.5%; in experiment [8], -6.38%.
As for `Cc1cnn(CC2CCCN2CC(=O)Nc2nc(C)cs2)c1` (stereo not given), the Percent Effect in [1] was -2%; in [2], 7.79%; in [3] it was 11.1%; in the experiment with Trypanosoma cruzi, 0.746%; in experiment [4], 5.12%; in [5], -1.4%. For the same molecule, the Percent Effect in the experiment filed under Homo sapiens was 2.04%; in [6], 12.8%; in [7] it was 21.2%; in experiment [8] it was -5.41%.
As for `CN(Cc1ccc(F)cc1)[C@@H]1CN(C(=O)c2cccs2)C[C@H]1O`, the Percent Effect was -4.06% in experiment [1]; 17.3% in experiment [2]; -0.715% in [3]; 1.97% in the experiment with Trypanosoma cruzi; -3.1% in experiment [4]; 17.6% in [5]. Also, the Percent Effect is 10.6% in the experiment listed under Homo sapiens, 5.29% in [6], 20% in experiment [7] and -21.9% in experiment [8].
On to `CC(C)c1cc(N2CCC(CCC(=O)NC3CC3)CC2)n2nccc2n1`, for which the Percent Effect in experiment [1] is -2.45%; in [2], 5.41%; in experiment [3], 2.79%; with Trypanosoma cruzi, -0.097%; in experiment [4] it was 2.45%; in [5], 9.76%. In addition, the Percent Effect in the experiment filed under Homo sapiens was 7.29%; in experiment [6] it was 4.79%; in experiment [7], 12.2%; in experiment [8], -3.08%.
As for `Cc1ccsc1C(=O)N1Cc2ccccc2C2(CCN(C)CC2)C1`, the Percent Effect was -4.41% in experiment [1]; -1.3% in [2]; -5.71% in experiment [3]; -5.55% in the experiment on Trypanosoma cruzi; -2.02% in [4]; 5.56% in experiment [5]. In addition, the Percent Effect in the experiment filed under Homo sapiens was -24.7%; in experiment [6], 1.58%; in [7] it was 2.56%; in [8] it was -2.8%.
For `COCc1cccc(NS(=O)(=O)c2cc(C(=O)O)cs2)c1`, the Percent Effect in [1] is -3.18%; in [2], 5.13%; in [3], -6.44%; with Trypanosoma cruzi, 2.91%; in experiment [4] it was 2.46%; in experiment [5], 8.11%. For the same molecule, the Percent Effect in the experiment filed under Homo sapiens was 4.97%; in [6], 3.35%; in experiment [7], 13.2%; in experiment [8], -5.54%.
`CN1CCCN(c2nccc(-c3c[nH]nc3C3CCCCC3)n2)CC1`: the Percent Effect in [1] was 2.25%; in experiment [2], 8%; in experiment [3], -4.76%; in the experiment with Trypanosoma cruzi, -6.22%; in experiment [4], 1.33%; in [5], 24%. In addition, the Percent Effect in the experiment filed under Homo sapiens was 23%; in experiment [6], 0.526%; in experiment [7], 2.56%; in [8], -14.2%.
In the case of `Cn1c(C2CC2)nc2c1CCN(CCS(=O)(=O)c1ccccc1)C2`, the Percent Effect in experiment [1] is -3.66%; in [2], -5.33%; in experiment [3] it was 1.61%; in the experiment on Trypanosoma cruzi, 5.22%; in [4] it was 0%; in [5], -2.46%. For the same molecule, the Percent Effect in the experiment filed under Homo sapiens is 3.62%; in experiment [6], 0.526%; in [7], 0%; in experiment [8], -4.67%.
Take `Cn1cc(C(=O)NC2CCN(Cc3ccn(C)c(=O)c3)CC2)cn1`: the Percent Effect is -0.0592% in experiment [1]; -7.69% in experiment [2]; -4.2% in experiment [3]; -1.41% with Trypanosoma cruzi; 4.51% in experiment [4]; 3.67% in experiment [5]. The Percent Effect in the experiment filed under Homo sapiens is 26.8%; in [6] it was -1.44%; in experiment [7] it was -3.61%; in [8] it was -4.65%.
In the case of `Cc1ccc(C(=O)N2Cc3c(CN4CCCCC4)nn(C)c3C2)cc1C`, the Percent Effect in experiment [1] was -5.88%; in [2] it was -1.3%; in experiment [3], -4.75%; in the experiment with Trypanosoma cruzi it was -3.02%; in [4] it was -4.86%; in experiment [5], 17.9%. Moreover, the Percent Effect was -26.6% in the experiment listed under Homo sapiens, -11.1% in experiment [6], -12.8% in experiment [7] and -3.91% in experiment [8].
On to `O=C(c1ccco1)N1CCC2(CC1)C(=O)NCCN2CC1CC1`, for which the Percent Effect in experiment [1] was -7.74%; in [2], 1.3%; in [3], -3.06%; with Trypanosoma cruzi it was -8.08%; in experiment [4], -4.05%; in experiment [5], 15.1%. The Percent Effect was 8.56% in the experiment filed under Homo sapiens, 1.58% in experiment [6], -2.56% in experiment [7] and -1.19% in [8].
Consider `CS(=O)(=O)NCC1CCCN(C(=O)c2cc3ccccc3o2)C1` (stereo not given), for which the Percent Effect is -0.17% in experiment [1]; 28.6% in experiment [2]; 3.25% in [3]; 3.36% in the experiment with Trypanosoma cruzi; -9.22% in experiment [4]; 15.1% in [5]. Moreover, the Percent Effect is 11.5% in the experiment listed under Homo sapiens, 5.88% in experiment [6], 23.5% in experiment [7] and -10.2% in [8].
